Calls of active or inactive are those of the source.
What was measured:
[1] = test system: Plasmodium falciparum Sir2 (PF13_0152, Sir2A); test: Plasmodium falciparum Sir2A binding compounds – biochemical, small-molecule microarray, 635 nm fluorescence, primary screen (AID 1098); conditions: fluorescence 635 nm, higher = more signal;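 note: score merges spot fluorescence intensity with its signal-to-noise ratio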
[2] = probe aDKK1 binding to arrayed compounds – biochemical, biotinylated probe, 635/667 nm fluorescence, primary screen (AID 1099); conditions: small-molecule microarray, higher = more signal;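 note: score merges 667nm spot fluorescence with signal to noise across triplicate slides; reference of the scale not given here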
[3] = probe aCHRDL2 binding to arrayed compounds – biochemical, biotinylated probe, 635/667 nm fluorescence, primary screen (AID 1100); conditions: small-molecule microarray, higher = more signal
[4] = change in splice reporter luminescence, either direction, cell-based, HEK293, spliceosome inhibition project, primary screen (AID 1101); conditions: HEK293 splicing luciferase reporter, 24 h, higher = more signal, called active from +8 up or from −8 down;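 note: HEK293 cells carrying a splicing-competent luciferase reporter gene; test concentration not given here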
[5] = biological target: Fibroblast growth factor 10 (Homo sapiens) (UniProt O15520); test: compounds binding fibroblast growth factor 10 – biochemical, small-molecule microarray, 635 nm fluorescence, primary screen (AID 1102); conditions: FGF10 binding, fluorescence 635 nm, higher = more signal
Fibroblast growth factor 10 (Homo sapiens), sequence (O15520 whole entry, looked up): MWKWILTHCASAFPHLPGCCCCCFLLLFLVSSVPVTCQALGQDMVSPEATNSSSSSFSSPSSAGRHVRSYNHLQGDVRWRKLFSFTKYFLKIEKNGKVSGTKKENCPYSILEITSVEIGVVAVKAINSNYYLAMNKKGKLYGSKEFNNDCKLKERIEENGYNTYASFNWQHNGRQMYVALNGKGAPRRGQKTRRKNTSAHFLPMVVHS

[6] = test system: glycogen synthase kinase-3 (GSK3A per assay name; protocol says GSK3B); test: compounds binding glycogen synthase kinase-3 – biochemical, small-molecule microarray, 635 nm fluorescence, GSK3A, primary screen (AID 1103); conditions: fluorescence 635 nm, higher = more signal; note: the record names both GSK3A and GSK3B
[7] = biological target: Epidermal growth factor receptor (Homo sapiens) (UniProt P00533); test: compounds binding epidermal growth factor receptor – biochemical, small-molecule microarray, 635 nm fluorescence, primary screen (AID 1104); conditions: EGFR binding, higher = more signal;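 note: score merges 667 nm emission intensity with spot signal to noise over triplicate slides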
Epidermal growth factor receptor (Homo sapiens), sequence (P00533 whole entry, looked up): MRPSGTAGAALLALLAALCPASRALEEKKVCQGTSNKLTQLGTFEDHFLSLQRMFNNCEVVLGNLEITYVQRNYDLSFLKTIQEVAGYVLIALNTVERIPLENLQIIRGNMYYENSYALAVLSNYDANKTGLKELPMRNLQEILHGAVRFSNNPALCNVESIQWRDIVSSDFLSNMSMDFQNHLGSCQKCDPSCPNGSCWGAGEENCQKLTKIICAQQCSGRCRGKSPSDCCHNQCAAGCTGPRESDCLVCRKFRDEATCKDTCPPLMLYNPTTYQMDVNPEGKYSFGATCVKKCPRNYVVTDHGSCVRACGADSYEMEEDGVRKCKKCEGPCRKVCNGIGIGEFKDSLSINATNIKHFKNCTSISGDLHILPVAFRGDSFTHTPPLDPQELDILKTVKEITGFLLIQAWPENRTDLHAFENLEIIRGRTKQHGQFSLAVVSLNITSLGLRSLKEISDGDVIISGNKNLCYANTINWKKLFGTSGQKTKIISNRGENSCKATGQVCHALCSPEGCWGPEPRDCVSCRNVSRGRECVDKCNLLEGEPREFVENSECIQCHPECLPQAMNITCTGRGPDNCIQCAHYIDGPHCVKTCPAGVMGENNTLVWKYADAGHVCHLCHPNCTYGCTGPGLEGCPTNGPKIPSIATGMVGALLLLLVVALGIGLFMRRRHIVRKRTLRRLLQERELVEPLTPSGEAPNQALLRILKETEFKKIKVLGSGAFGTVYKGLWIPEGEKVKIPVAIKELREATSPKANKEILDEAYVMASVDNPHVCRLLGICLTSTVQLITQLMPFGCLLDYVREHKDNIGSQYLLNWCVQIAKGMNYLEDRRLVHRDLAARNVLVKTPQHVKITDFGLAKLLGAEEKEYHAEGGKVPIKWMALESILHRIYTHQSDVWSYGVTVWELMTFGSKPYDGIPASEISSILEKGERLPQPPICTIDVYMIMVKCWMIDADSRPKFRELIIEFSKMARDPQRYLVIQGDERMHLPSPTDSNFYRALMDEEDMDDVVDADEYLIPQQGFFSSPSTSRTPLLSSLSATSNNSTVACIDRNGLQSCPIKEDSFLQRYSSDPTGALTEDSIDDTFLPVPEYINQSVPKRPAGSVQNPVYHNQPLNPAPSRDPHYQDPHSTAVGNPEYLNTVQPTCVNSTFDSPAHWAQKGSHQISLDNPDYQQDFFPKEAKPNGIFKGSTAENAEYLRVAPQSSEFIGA

[8] = biological target: Follistatin-related protein 3 (Homo sapiens) (UniProt O95633); test: compounds binding follistatin-related protein 3 – biochemical, small-molecule microarray, 635 nm fluorescence, primary screen (AID 1105); conditions: FSTL3 binding, higher = more signal;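 note: score merges emission near 667 nm and signal to noise per printed spot across three slides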
Follistatin-related protein 3 (Homo sapiens), sequence (O95633 whole entry, looked up): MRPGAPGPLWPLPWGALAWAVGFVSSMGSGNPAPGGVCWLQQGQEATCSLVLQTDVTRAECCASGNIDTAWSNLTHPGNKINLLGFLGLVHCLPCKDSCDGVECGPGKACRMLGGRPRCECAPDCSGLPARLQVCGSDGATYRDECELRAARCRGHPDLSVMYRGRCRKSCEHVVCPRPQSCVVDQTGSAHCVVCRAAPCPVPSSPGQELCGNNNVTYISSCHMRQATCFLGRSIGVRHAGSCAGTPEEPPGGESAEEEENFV

[9] = biological target: Dickkopf-related protein 1 (Homo sapiens) (UniProt O94907); test: small molecules binding DKK1 protein – biochemical, small-molecule microarray, 635 nm fluorescence scan, primary screen (AID 1106); conditions: higher = more signal;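 note: score merges emission near 667 nm with signal to noise over three replicate slides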
Dickkopf-related protein 1 (Homo sapiens), sequence (O94907 whole entry, looked up): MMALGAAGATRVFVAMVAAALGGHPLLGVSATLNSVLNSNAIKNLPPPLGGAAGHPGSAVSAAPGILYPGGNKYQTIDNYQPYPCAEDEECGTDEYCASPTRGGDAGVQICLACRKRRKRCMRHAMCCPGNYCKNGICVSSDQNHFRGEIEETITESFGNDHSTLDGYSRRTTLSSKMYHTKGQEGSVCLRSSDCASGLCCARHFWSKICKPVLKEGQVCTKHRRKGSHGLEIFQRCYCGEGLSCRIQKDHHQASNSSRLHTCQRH

[10] = test system: Inhibin beta A chain (activin A); test: small molecules binding activin A – biochemical, small-molecule microarray, 635 nm fluorescence scan, primary screen (AID 1107); conditions: INHBA, higher = more signal;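 note: mouse activin A protein probed at 4.33 µg/mL on printed slides; score merges bound-protein fluorescence near 667 nm with spot signal-to-noise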

Structure (SMILES) | composite z-score [1] | composite z-score [2] | composite z-score [3] | z-score [4] | composite z-score [5] | composite z-score [6] | composite z-score [7] | composite z-score [8] | composite z-score [9] | composite z-score [10]
O=C1C2C=CC(C(O)C(c3ccccc3)c3ccccc3)N(Nc3ccccc3)C2C(=O)N1c1ccccc1 (stereo not given) | 1.46 | 0.467 | 0.741 | -0.384 (inactive) | 0.68 | 1.32 | 0.385 | 1.44 | -0.42 | 0.221
C=CCC(OC(C)=O)[C@@H]1[C@@H](N(Cc2cccc3ccccc23)C(=O)c2cccc3ccccc23)c2cc(OCCCO)ccc2N1C(=O)Cc1ccc2ccccc2c1 (stereo not given in full) | -0.181 | -0.177 | 0.551 | 0.341 (inactive) | -0.0715 | -0.0273 | -0.117 | 0.246 | -0.394 | 1.48
COCCOC(=O)N1C(=O)[C@@]2(c3cc(C#Cc4ccc(OC)cc4)ccc31)[C@H](c1ccc(OCCO)cc1)N1[C@H](c3ccccc3)[C@H](c3ccccc3)OC(=O)[C@H]1[C@@H]2C(=O)N1CCCCCCC1 | 1.7 | 2.22 | 1.36 | -1.58 (inactive) | 0.821 | 1.24 | 0.719 | 1.52 | 1.29 | 1.65
CC(C)C(=C=CC[C@@H](O)c1ccc(OCCO)cc1)CCO | 0.959 | -0.233 | 0.0776 | -0.35 (inactive) | 0.688 | -0.579 | -0.395 | 0.196 | -0.117 | 0.516
O=C(NCC(F)(F)F)[C@@H]1c2ccccc2C(=O)N(CC23CC4CC(CC(C4)C2)C3)[C@H]1c1ccc(CO)cc1 | 0.586 | -0.0677 | -0.217 | -1.32 (inactive) | 0.75 | 0.804 | 0.169 | 0.858 | 0.26 | 0.47
COC(=O)[C@@]1(Cc2ccc(OC)cc2)[C@H]2c3cc(C(=O)N(C)C)n(Cc4ccsc4Br)c3C[C@H]2CN1C(=O)c1ccccc1 | 0.895 | 1.08 | 0.826 | -1.84 (inactive) | -0.0197 | -0.288 | 0.374 | -0.288 | -0.414 | 0.758
CCCCCCc1nc(-c2ccc(OC)nc2)cc2c1[Si](C(C)C)(C(C)C)OC2 | 0.0342 | -0.251 | -0.037 | -0.589 (inactive) | -0.322 | -0.574 | -0.459 | -0.351 | -0.329 | 0.96
CC(C)C[C@@H]1NC(=O)[C@@H]2C[C@H](C(=O)O)[C@H](c3ccc(O)cc3)N2C1=O | 1.44 | 0.361 | 0.383 | -0.687 (inactive) | 0.914 | 1.31 | 0.801 | 1.25 | 0.976 | -0.0021
CC(C)C[C@@H]1NC(=O)[C@@H]2C[C@H](C(=O)NCCCC[N+](C)(C)C)[C@H](c3ccc(O)cc3)N2C1=O | 1.39 | -0.0913 | -0.587 | 0.438 (inactive) | 1.3 | 0.896 | 0.81 | 1.56 | 1.79 | -0.531
COCCOC(=O)N1C(=O)[C@@]2(c3cc(C#CC4(O)CCCCCC4)ccc31)[C@H](c1ccc(OCCO)cc1)N1[C@H](c3ccccc3)[C@H](c3ccccc3)OC(=O)[C@H]1[C@@H]2C(N)=O | 1.37 | 0.0809 | 0.0419 | -1.47 (inactive) | 1.14 | 1.31 | 0.883 | 1.22 | 0.617 | 1
COc1ccc(CC[C@H](O)c2cccc(OCC(=O)OC(C)(C)C)c2)cc1 | 1.16 | 0.15 | -0.0667 | 1.3 (inactive) | 0.883 | 1.06 | 0.344 | 1.09 | 0.688 | -0.0035
CC(C)C[C@H]1NC(=O)[C@@H](C)NC(=O)[C@@]23C(=O)N[C@@H](Cc4ccccc4)C2[C@H](C)[C@@]2(C)O[C@H]2C3/C=C/C/C=C\CNC1=O (stereo not given in full) | 1.13 | -0.334 | -0.585 | -0.0326 (inactive) | 0.509 | -0.164 | 0.634 | 0.638 | 0.389 | 1.29
CCCCC=C[C@@H](NC(=O)c1ccc(C(F)(F)F)cc1)c1ccccc1 | -0.101 | 0.256 | 0.905 | -4.33 (inactive) | -1.13 | -1.03 | -1.28 | -1.01 | -1.37 | 1.37
CCOC(=O)C[C@H]1[C@H](OC(=O)c2cc3ccccc3oc2=O)[C@@H](NC(=O)C2CCCCC2)c2cc(OCCCO)ccc2N1C(=O)Cc1ccc(OC)cc1 | 0.199 | 0.0483 | 0.0801 | 0.0427 (inactive) | 1 | 0.469 | 0.193 | 0.397 | 0.447 | 0.6
NC(=O)[C@@]1(CCS(=O)(=O)c2ccccc2)COC(c2ccc(OCCCO)cc2)=N1 | 1.35 | 0.628 | 0.831 | 0.129 (inactive) | 0.19 | -0.123 | -0.143 | -0.232 | -0.526 | 1.21
CN1C(=O)C2C=CC(C(O)c3ccc(-c4ccccc4)s3)N(Nc3ccccc3)C2C1=O (stereo not given) | 1.27 | 0.644 | 1.1 | 1.43 (inactive) | 0.737 | 0.703 | 0.138 | 0.898 | -0.0947 | 1.23
COCCOC(=O)N1C(=O)[C@@]2(c3ccccc31)[C@H](C(=O)N1CCCCCCC1)[C@H]1C(=O)O[C@H](c3ccccc3)[C@H](c3ccccc3)N1[C@@H]2c1ccc(O)cc1 | 1.86 | 2.77 | 1.76 | -0.216 (inactive) | 1.38 | 1.35 | 1.32 | 1.68 | 1.93 | 1.92
CCOC(=O)C1=C[C@@H](C(C)(C)C)N(S(=O)(=O)c2ccc(C)cc2)[C@H]1c1ccccc1Cl | 0.993 | 1.18 | 1.11 | -0.232 (inactive) | 0.915 | 1.29 | 0.292 | 1.18 | 0.0627 | 0.0829
COCCOC(=O)N1C(=O)[C@@]2(c3cc(C#CC4=CCCCC4)ccc31)[C@H](C(=O)N1CCN(c3ncccn3)CC1)[C@H]1C(=O)O[C@H](c3ccccc3)[C@H](c3ccccc3)N1[C@@H]2c1ccccc1OCCO | 0.419 | -0.082 | -0.296 | -0.544 (inactive) | 1.3 | 1.28 | 0.396 | 1.19 | 0.402 | 0.451
COc1cc2c(cc1O)C(c1ccc(CN3CCCC3)cc1)N(Cc1cccc(OC(F)(F)F)c1)CC2 (stereo not given) | 1.02 | 0.422 | 0.414 | -2.59 (inactive) | 0.15 | 0.213 | 0.576 | 0.81 | 0.36 | 1.44
COC(=O)[C@@H]1N=C(c2ccc(OCCCO)cc2)O[C@@H]1c1ccccc1CN=[N+]=[N-] | -0.418 | 0.502 | 1.2 | 0.0193 (inactive) | -0.648 | -1.01 | -0.428 | -0.547 | -1.36 | 0.778
CC=CC(O)C1C=CC2C(=O)N(C)C(=O)C2N1NC(=O)OC(C)(C)C (stereo not given) | 0.589 | 0.112 | -0.388 | 1.54 (inactive) | 0.216 | 0.423 | 0.271 | 0.864 | 0.739 | 1.04
COC(=O)[C@@]1(Cc2ccccc2CN=[N+]=[N-])COC(c2ccc(OCCCO)cc2)=N1 | 1.97 | 0.269 | 1.23 | 0.861 (inactive) | -1.76 | -1.02 | -1.76 | -1.68 | -3.61 | -1.48
C=CCNC(=O)[C@H]1[C@@H]2C(=O)O[C@@H](c3ccccc3)[C@@H](c3ccccc3)N2[C@@H](c2ccccc2OCCO)[C@]12C(=O)N(C(=O)OCCOC)c1ccccc12 | 1.58 | 0.125 | 0.0274 | -1.24 (inactive) | 1.08 | 1.28 | 0.341 | 0.616 | 0.239 | -0.101
CCCC[C@H]1OB(O)C[C@H]2C1=C(C)C[C@H]1C(=O)C=CC(=O)[C@H]12 | 0.559 | -0.257 | -0.722 | 1.04 (inactive) | 0.845 | 0.827 | 0.475 | 0.799 | 0.664 | 0.852
C[N+](C)(C)CCCC[C@@H]1NC(=O)[C@H]2C[C@@H](C(=O)NCCCCCNC(=O)CS)[C@@H](c3ccc(O)cc3)N2C1=O | 1.43 | -0.0443 | 0.161 | -0.744 (inactive) | 0.499 | 0.57 | 0.0872 | -0.0399 | 0.312 | 0.425
C=CCC(OC(C)=O)[C@@H]1[C@@H](N(Cc2ccc(-c3cccc(C(F)(F)F)c3)o2)C(=O)Cc2ccc(F)cc2)c2cc(OCCCO)ccc2N1C(=O)c1ccc2ccccc2c1 (stereo not given in full) | 0.819 | -0.185 | 0.429 | -0.182 (inactive) | -0.701 | -1.87 | -0.659 | 0.199 | -0.0392 | 1.08
